tim10-1 inh – growth inhibitors of tim10-1 mutant yeast, primary screen, luminescence, uHTS; 330,000 compounds, 2.2% hits; S. cerevisiae tim10-1 ts strain growth, BacTiter-Glo, 24 h; inhibition, % at 20 µM;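 active means inhibition of at least 40%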;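 further: mutant grown at 25 °C; 0% = DMSO wells with yeast and 100% = wells holding no yeast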
TIM10 inh – growth inhibitors of isogenic TIM10 control yeast, primary screen, counter-screen for tim10-1 yeast inhibitor project, luminescence, uHTS. 330,000 compounds, 1.4% hits. S. cerevisiae TIM10 strain growth, BacTiter-Glo luminescence, 24 h. AID 463195, 2010. inhibition, % at 10 µM;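 active means inhibition of 40% or more at the single tested concentration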;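 further: wild-type TIM10 isogenic control strain grown at permissive 25 °C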
tim23-1 inh – growth inhibitors of tim23-1 mutant yeast, primary screen, luminescence, uHTS; S. cerevisiae tim23-1 growth, BacTiter-Glo luminescence, 24 h; inhibition, % at 20 µM; 330,000 compounds, 1.3% hits; AID 463212, 2010;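 active means growth inhibition of the mutant yeast at or above 50%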;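 further: temperature-sensitive mutant grown at 25 °C; plate controls were DMSO-treated mutant yeast for no effect and medium wells lacking yeast for full effect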
PfHsp90 yeast 2 – growth inhibition of PfHsp90-expressing yeast, primary screen, antimalarial PfHsp90 inhibitor project, S. cerevisiae, BacTiter-Glo luminescence, single point, set 2; BacTiter-Glo ATP, 48 h; yeast lacking PDR1 and PDR3 efflux regulators; inhibition, % at 9.4 µM; 310,000 compounds, 0.32% hits; AID 504621, 2011;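 active means every replicate shows inhibition above about 80%, whatever the replicate mean, limit read from the data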;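 further: 0% = DMSO neutral controls and 100% = 20 µM radicicol positive controls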
Beta2AR agonist – beta2AR agonists driving receptor internalization, primary screen, cell-based, FAP fluorogen, flow cytometry; 340,000 compounds, 0.43% hits; response, % (no concentration beside the values); AID 504454, 2011; Am2.2-beta2AR cells;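 active means response above a set limit, near 3 SD of response in nonfluorescent compounds, cut at about 42% in these data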
Target sequence (P07550 whole entry, looked up): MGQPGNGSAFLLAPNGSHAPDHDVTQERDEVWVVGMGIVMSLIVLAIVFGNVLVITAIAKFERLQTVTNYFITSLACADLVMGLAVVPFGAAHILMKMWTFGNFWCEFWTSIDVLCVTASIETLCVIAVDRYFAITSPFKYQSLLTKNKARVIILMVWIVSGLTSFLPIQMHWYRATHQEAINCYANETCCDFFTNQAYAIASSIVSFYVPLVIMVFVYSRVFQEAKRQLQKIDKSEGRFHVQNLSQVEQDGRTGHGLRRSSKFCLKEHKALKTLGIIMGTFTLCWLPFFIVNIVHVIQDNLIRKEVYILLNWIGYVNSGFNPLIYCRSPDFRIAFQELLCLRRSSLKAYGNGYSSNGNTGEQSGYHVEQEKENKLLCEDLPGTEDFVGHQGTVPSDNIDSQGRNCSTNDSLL
TIM10 conf – growth inhibitors of wild-type TIM10 yeast, confirmation, counter-screen for tim10-1 synthetic lethality project, single concentration, luminescence, S. cerevisiae; shares compounds with TIM10 inh; 4,600 compounds, 63% hits; S. cerevisiae tim10 strain growth, BacTiter-Glo luminescence, 24 h; inhibition, % at 10 µM; AID 463215, 2010;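 active means inhibition of yeast growth at or above a set limit in either of two replicates at 10 µM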;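 further: this counterscreen used the strain with wild-type TIM10; 0% = yeast with DMSO and 100% = medium wells lacking yeast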
tim23-1 conf – tim23-1 mutant yeast growth inhibitors, confirmation, luminescence, single concentration; shares compounds with tim23-1 inh; S. cerevisiae tim23-1 growth, BacTiter-Glo luminescence, 24 h; inhibition, % at 20 µM; 4,400 compounds, 83% hits; AID 463218, 2010;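 active means inhibition above about 39% in either of two replicate wells at 20 µM, limit read from the data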;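 further: temperature-sensitive tim23-1 mutant grown at 25 °C; 0% = DMSO wells with yeast and 100% = medium wells without yeast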
Numbers without * were called inactive. Compounds with a hit are over-represented: about 3.8% of the library has one in this group of screens.

`CC[C@]1(c2ccccc2OC)ON(c2ccccc2C(F)(F)F)C1=O` gave tim10-1 inh 25, TIM10 inh 40*, tim23-1 inh 57*, TIM10 conf 69* and tim23-1 conf 62*.
Screening COc1cc(C(=S)N2CCOCC2)ccc1OC(=O)c1cc([N+](=O)[O-])cc([N+](=O)[O-])c1 returned tim10-1 inh 40, TIM10 inh 22, tim23-1 inh 26, PfHsp90 yeast 2 -1 and Beta2AR agonist 3.
COc1ccc(-n2c(C)cc(C(=O)CSc3ccc(NC(C)=O)cc3)c2C)cc1 was read as tim10-1 inh 30, TIM10 inh 41*, tim23-1 inh 62*, PfHsp90 yeast 2 -4, Beta2AR agonist -1, TIM10 conf 31 and tim23-1 conf 49*.
CCOc1cc(/C=C2\N=C(C)OC2=O)cc(Cl)c1OCC(=O)OC was read as tim10-1 inh 17, TIM10 inh 14, tim23-1 inh 16, PfHsp90 yeast 2 -1 and Beta2AR agonist 10.
Screening Cc1ccc(N/C=C/C(=O)c2cccs2)cc1C returned tim10-1 inh -2, TIM10 inh 1, tim23-1 inh 42, PfHsp90 yeast 2 -15 and Beta2AR agonist 6.
For Oc1ccc(Nc2nc(-c3ccccc3O)nc3ccccc23)cc1 the results were tim10-1 inh 26, TIM10 inh 47*, tim23-1 inh 75*, PfHsp90 yeast 2 -5, Beta2AR agonist 12, TIM10 conf 62* and tim23-1 conf -20.
For COc1cccc(C(=O)NCCn2ccc3ccccc32)c1 the results were tim10-1 inh -1, TIM10 inh -2, tim23-1 inh 8, PfHsp90 yeast 2 9 and Beta2AR agonist 10.
Cc1ccc(NC(=O)Nc2cccc([N+](=O)[O-])c2)cc1F was read as tim10-1 inh 21, TIM10 inh 15, tim23-1 inh 1, PfHsp90 yeast 2 -10 and Beta2AR agonist 11.
CCN(CC(=O)NCc1ccc(F)cc1)C(=O)c1cccc(S(=O)(=O)N(C)c2ccc(OC)cc2)c1 was read as Beta2AR agonist -1.
`CCN(c1ccccc1)c1nc(Cl)nc2c1cnn2C` gave Beta2AR agonist -3.
For COc1ccc(Nc2nccc(N(C)C)c2C#N)cc1 the results were tim10-1 inh 4, TIM10 inh 55*, tim23-1 inh -6, PfHsp90 yeast 2 7, Beta2AR agonist 11 and TIM10 conf -6.
Screening Oc1ccc(/C=N/Nc2ncc(Br)cn2)c(O)c1 returned tim10-1 inh 32, TIM10 inh 67*, tim23-1 inh 70*, PfHsp90 yeast 2 -20, Beta2AR agonist -12, TIM10 conf -26 and tim23-1 conf 67*.
For O=C(NC1CCCC1)C(c1cccnc1)N(C(=O)c1csnn1)c1ccc(F)cc1 (centres undefined) the results were tim10-1 inh 2, TIM10 inh -8, tim23-1 inh 8, PfHsp90 yeast 2 -38 and Beta2AR agonist -6.
O=C(Cc1ccccc1[N+](=O)[O-])NCC(=O)c1ccc2c(c1)OCO2 was read as PfHsp90 yeast 2 -6 and Beta2AR agonist -4.
CCCCC[C@@H]1C=C(C(=O)O)[C@H](c2ccc(OC)c(OC)c2)N1S(=O)(=O)c1ccc(C)cc1 was read as tim10-1 inh 6, TIM10 inh 97*, tim23-1 inh -9, PfHsp90 yeast 2 -4, Beta2AR agonist 4 and TIM10 conf 11.
